# PubChem BioAssay (NCATS)
# Records with an inconclusive call do not appear. A call without a number means that no potency is given here. The source made the active and inactive calls. Unless noted, calls come from the whole dose curve; as a rule, active = well fitted curve in the direction sought with a large enough effect; inconclusive = small, poorly fitted or top-dose-only effect, or another doubt; inactive = no such curve, though single readings can be large; an effect the other way counts as inactive or inconclusive.
# What was measured:
# [1] = qHTS profiling for inhibitors of Plasmodium falciparum (3D7) proliferation (AID 743322);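 note: infected erythrocytes exposed to compound for 72 h before lysis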; conditions: P. falciparum 3D7 proliferation; at 28.7 µM (top of the series)
# Method in brief: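 Parasite DNA was quantified by SYBR Green I fluorescence (ex 485, em 535 nm) after overnight lysis in saponin/Triton buffer at room temperature. Cultures at 0.3% parasitemia and 2.5% hematocrit were first exposed to compound for 72 h at 37 C; signals were normalised to artemisinin (0.29 uM) and vehicle wells.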
# [2] = qHTS profiling for inhibitors of Plasmodium falciparum (DD2) proliferation (AID 743323; call rule not given here); conditions: lower = more inhibition; at 28.7 µM (top of the series)
# Method in brief: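 Parasite DNA quantified by SYBR Green fluorescence (ex 485, em 535 nm) after saponin/Triton lysis and overnight dark incubation. Cultures: 0.3% parasitemia, 2.5% hematocrit, 72 h, 37 C; data scaled between DMSO and 0.29 uM artemisinin.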
# [3] = qHTS profiling for inhibitors of Plasmodium falciparum (HB3) proliferation (AID 743324); conditions: Plasmodium falciparum HB3 blood-stage proliferation; at 28.7 µM (top of the series)
# Method in brief: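 SYBR Green fluorescence (485 ex/535 em) of lysed cultures, incubated overnight at room temperature in the dark, quantifies parasite DNA. Infected erythrocytes at 0.3% parasitemia and 2.5% hematocrit were exposed 72 h; values normalized to DMSO and 0.29 uM artemisinin controls.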
# [4] = qHTS assay for measurement of the activity of small molecule inhibitors on Zika virus induced Caspase-3 activity in human astrocytoma cells (AID 1224859)
# Method in brief: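 Human SNB-19 astrocytoma cells in RPMI 1640 with 10% FBS receive compound one hour ahead of Zika virus at 2 FFU/cell. After 6 h infection, caspase-3/7 activity is detected by Caspase-Glo luminescence.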
# [5] = Natriuretic polypeptide receptor (hNpr1) antagonism - Pilot counterscreen GloSensor control cell line (AID 1347045; calls by dose curve; note: potency is the fitted concentration of half-maximal effect)
# Method in brief: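 The SNP-driven cGMP luminescence signal (50 uM, 20 min, room temperature) was measured in GloSensor HEK293 control cells. Compounds were tested as a LOPAC titration series and preincubated for 30-50 min.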
# [6] = target: Atrial natriuretic peptide receptor 1 (Homo sapiens) (UniProt P16066); test: Natriuretic polypeptide receptor (hNpr1) antagonism - Pilot screen (AID 1347049; calls by dose curve;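 note: HEK293 cells with hNpr1 and GloSensor cGMP luciferase stimulated by 0.1 nM hNppA; agonist-evoked cGMP luminescence read 20 min after hNppA addition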; note: potency is the fitted concentration of half-maximal effect)
# Chain of Atrial natriuretic peptide receptor 1 (Homo sapiens) (P16066 whole entry, looked up): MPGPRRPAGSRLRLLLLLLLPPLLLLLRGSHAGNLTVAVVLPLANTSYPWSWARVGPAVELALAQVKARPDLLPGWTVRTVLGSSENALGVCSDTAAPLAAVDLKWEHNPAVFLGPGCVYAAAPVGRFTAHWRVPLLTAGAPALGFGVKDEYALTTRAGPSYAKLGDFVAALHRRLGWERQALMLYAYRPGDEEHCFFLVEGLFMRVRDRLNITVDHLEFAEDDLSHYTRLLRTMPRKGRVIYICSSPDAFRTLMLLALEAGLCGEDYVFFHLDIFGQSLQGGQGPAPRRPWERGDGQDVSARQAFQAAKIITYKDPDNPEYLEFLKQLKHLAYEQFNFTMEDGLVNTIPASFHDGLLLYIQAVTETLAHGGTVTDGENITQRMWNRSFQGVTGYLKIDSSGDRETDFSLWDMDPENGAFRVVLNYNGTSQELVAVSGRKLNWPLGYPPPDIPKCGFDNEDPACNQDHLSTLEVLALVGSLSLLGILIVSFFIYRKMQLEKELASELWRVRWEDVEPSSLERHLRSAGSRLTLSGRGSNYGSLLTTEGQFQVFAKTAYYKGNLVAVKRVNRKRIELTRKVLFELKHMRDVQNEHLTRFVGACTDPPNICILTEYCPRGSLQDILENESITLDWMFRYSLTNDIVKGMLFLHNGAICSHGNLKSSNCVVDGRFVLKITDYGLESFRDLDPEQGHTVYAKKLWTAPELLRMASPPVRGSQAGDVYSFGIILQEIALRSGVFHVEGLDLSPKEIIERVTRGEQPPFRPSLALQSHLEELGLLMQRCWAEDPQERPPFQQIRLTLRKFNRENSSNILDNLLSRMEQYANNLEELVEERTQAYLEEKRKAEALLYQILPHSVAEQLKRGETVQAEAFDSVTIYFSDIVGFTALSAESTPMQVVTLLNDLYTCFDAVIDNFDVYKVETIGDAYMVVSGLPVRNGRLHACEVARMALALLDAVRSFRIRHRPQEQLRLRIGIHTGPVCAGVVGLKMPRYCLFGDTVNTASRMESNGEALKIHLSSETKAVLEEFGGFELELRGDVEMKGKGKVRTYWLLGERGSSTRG
# Method in brief: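 Receptor antagonism read as cGMP-dependent luminescence in hNpr1/pGS-40F HEK293 cells: pre-read after 30 min compound exposure, post-read 20 min after hNppA agonist at 0.1 nM final, all at room temperature, protected from light; A-71915 titration as control.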
# [7] = target: Atrial natriuretic peptide receptor 2 (Homo sapiens) (UniProt P20594); test: Natriuretic polypeptide receptor (hNpr2) antagonism - Pilot subtype selectivity assay (AID 1347050; calls by dose curve)
# Chain of Atrial natriuretic peptide receptor 2 (Homo sapiens) (P20594 whole entry, looked up): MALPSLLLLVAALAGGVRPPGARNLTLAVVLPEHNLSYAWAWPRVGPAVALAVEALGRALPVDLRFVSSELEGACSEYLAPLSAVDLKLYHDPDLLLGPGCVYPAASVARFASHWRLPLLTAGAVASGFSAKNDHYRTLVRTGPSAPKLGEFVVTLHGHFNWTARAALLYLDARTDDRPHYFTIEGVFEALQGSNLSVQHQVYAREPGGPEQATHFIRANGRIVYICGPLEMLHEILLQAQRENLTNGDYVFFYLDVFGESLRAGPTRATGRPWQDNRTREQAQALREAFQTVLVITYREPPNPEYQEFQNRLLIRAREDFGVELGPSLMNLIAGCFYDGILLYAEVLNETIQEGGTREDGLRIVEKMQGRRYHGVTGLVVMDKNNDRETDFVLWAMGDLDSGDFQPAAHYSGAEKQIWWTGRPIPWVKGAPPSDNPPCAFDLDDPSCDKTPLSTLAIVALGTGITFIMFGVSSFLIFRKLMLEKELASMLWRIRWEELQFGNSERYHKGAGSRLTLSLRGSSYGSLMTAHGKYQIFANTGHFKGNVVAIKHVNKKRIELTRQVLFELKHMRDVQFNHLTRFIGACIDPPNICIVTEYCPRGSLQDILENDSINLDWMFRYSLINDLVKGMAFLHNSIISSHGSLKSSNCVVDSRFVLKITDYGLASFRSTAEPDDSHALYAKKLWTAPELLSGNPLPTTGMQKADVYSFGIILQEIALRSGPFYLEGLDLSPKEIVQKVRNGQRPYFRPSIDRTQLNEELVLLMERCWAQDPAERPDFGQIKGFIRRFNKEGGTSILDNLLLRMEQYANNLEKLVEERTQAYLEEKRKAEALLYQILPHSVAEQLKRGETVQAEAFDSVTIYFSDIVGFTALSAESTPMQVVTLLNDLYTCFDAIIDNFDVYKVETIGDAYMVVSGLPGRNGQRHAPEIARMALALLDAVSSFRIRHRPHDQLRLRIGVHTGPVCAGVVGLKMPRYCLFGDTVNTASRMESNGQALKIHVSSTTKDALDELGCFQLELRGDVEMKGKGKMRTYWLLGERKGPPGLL
# Method in brief: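 Antagonist mode: compounds (LOPAC1280, seven 1:5 dilutions) added 30 min before 1 nM hNppC stimulation of hNpr2-HEK293 cGMP-sensor cells; luminescence read before and 20 min after agonist at ambient temperature.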
# [8] = qHTS assay to identify small molecule inhibitors of chordoma cells - UCH-1 (AID 1259355); note: nearly all actives have a fitted effect of over 55% in size
# Method in brief: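 800 cells/well, overnight attach; compounds pinned at 15 concs, then auranofin/camptothecin/doxorubicin/rubitecan/topotecan combo added; 48hr 37 C, 5% CO2; CellTiter-Glo, 30min RT, luminescence.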
# [9] = NS1 protein of Zika virus - qHTS assay to identify small molecule inhibitors in human HEK 293 cells (AID 1347053); note: nearly all actives have a fitted effect of over 55% in size
# Method in brief: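 Read-out is a two-antibody TR-FRET for ZIKV NS1, normalized between uninfected cells and infected cells. Compound added 1 h before MR766 infection at MOI 0.5; human HEK 293 cells incubated 24 h, 37 C.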
# [10] = target: T1, Tyrosine-protein phosphatase non-receptor type substrate 1 (Homo sapiens) + Leukocyte surface antigen CD47 (Homo sapiens) (UniProt P78324+Q08722); test: CD47-SIRPalpha protein protein interaction - LANCE assay qHTS validation (AID 1347057; active = well fitted curve in the direction sought with a large enough effect in the signal ratio, with a control signal flat, not every such curve was filed as active; the % refers to the signal ratio; note: potency is the fitted concentration of half-maximal effect)
# T1 sequence (P78324 whole entry, looked up, the tested form may be a part): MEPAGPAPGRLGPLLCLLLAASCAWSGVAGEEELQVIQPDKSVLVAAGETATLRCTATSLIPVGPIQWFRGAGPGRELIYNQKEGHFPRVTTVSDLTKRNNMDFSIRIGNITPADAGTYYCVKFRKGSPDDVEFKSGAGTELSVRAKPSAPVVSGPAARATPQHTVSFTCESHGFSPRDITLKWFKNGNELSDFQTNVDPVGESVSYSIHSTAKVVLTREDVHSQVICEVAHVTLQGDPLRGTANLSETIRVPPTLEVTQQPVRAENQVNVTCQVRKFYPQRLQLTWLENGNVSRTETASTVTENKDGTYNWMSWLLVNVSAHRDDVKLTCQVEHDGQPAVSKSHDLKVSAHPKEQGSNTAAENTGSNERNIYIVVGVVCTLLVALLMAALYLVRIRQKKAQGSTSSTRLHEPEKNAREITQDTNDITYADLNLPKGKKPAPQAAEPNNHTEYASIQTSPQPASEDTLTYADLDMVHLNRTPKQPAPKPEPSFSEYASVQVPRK
# T1 sequence (Q08722 whole entry, looked up, the tested form may be a part): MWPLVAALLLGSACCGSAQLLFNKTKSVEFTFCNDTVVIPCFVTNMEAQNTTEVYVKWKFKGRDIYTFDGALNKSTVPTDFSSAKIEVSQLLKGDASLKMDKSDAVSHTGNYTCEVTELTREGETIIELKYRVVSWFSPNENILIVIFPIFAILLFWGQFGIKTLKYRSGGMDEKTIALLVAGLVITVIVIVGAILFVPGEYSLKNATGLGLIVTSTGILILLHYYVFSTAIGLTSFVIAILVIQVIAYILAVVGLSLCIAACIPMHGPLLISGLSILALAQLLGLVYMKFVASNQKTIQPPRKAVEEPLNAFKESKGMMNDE
# Method in brief: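 Inhibition of soluble CD47/SIRPalpha ectodomain association by titrated compounds, measured as 665/615 nm time-resolved FRET ratio after sequential 30 min room-temperature incubations.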
# [11] = qHTS assay for cell viability of the p53RE-bla HCT-116 cell line (AID 743292); note: nearly all actives have a fitted effect of over 55% in size
# Method in brief: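 CellSensor p53RE-bla HCT-116 cells (4,000/well) pre-incubated 5 h at 37 C, then exposed to compounds in DMSO for 16 h at 37 C. Viability read as ATP content by CellTiter-Glo luminescence after 30 min at room temperature.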
# [12] = P-glycoprotein substrates identified in KB-8-5-11 adenocarcinoma cell line, qHTS therapeutic library screen (AID 1346987); note: nearly all actives have a fitted effect of over 65% in size; note: potency is the fitted concentration of half-maximal effect
# Method in brief: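 Human cervical adenocarcinoma KB-8-5-11 cells, selected in colchicine to over-express P-gp and assayed without it, were exposed for 72 h to titrated compounds. An ATP-based luminescent viability signal gave AC50.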
# [13] = P-glycoprotein substrates identified in KB-3-1 adenocarcinoma cell line, qHTS therapeutic library screen (AID 1346986);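 note: potency is the fitted concentration of half-maximal effect; potency is for cytotoxicity meaning loss of cell viability; nearly all actives have a fitted effect of over 60% in size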
# Method in brief: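 Dose-response cytotoxicity, KB-3-1 vs P-gp-high KB-8-5-11, no colchicine in assay medium. Read: CellTiter-Glo at 72 h.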
# [14] = target: T1, Tyrosine-protein phosphatase non-receptor type substrate 1 (Homo sapiens) + Leukocyte surface antigen CD47 (Homo sapiens); test: CD47-SIRPalpha protein protein interaction - HTRF assay qHTS validation (AID 1347058; active = well fitted curve in the direction sought with a large enough effect in the signal ratio, not every such curve was filed as active; the % refers to the signal ratio)
# Method in brief: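 Soluble extracellular domains (6His-CD47, Avi-tag-biotinylated SIRPalpha) in PBS pH 7.4 with 0.05% IGEPAL CA-630. Compounds were preincubated 30 min at RT with CD47 and anti-His-Eu, then SIRPalpha and SAV-XL665 were added. TR-FRET 665/615 ratio.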
# [15] = qHTS assay to identify small molecule inhibitors of chordoma cells - UCH-2 (AID 1259356)
smiles,measurement,setting,value
NC(Cc1ccc(N(CCCl)CCCl)cc1)C(=O)O (configuration not stated),remaining parasite growth % (stronger effect = lower value),[1],34.1%
same,"activity, percent of control",[2],18.8%
same,"remaining proliferation (% of control), lower = more inhibition",[3],9.39%
same,outcome,[4],inactive
same,Potency,[5],inactive
same,Potency,[6],inactive
same,Potency,[7],inactive
O[C@H]1[C@H]2[C@H](O)CCCN2C[C@H]1O,Potency,[8],inactive
C=CCN1CC[C@]23c4c5ccc(O)c4O[C@@H]2/C(=N/N=C2\CC[C@@]4(O)C6Cc7ccc(O)c8c7[C@@]4(CCN6CC=C)[C@@H]2O8)CC[C@@]3(O)C1C5,outcome,[4],inactive
same,Potency,[5],inactive
same,Potency,[6],inactive
C=CCN1CCc2cccc3c2[C@H]1Cc1ccc(O)c(O)c1-3,outcome,[4],inactive
same,Potency,[6],inactive
same,Potency,[7],inactive
CC(=O)OCC1=C(C(=O)O)N2C(=O)[C@@H](NC(=O)CCC[C@@H](N)C(=O)O)[C@H]2SC1,outcome,[4],inactive
same,Potency,[5],inactive
same,Potency,[6],inactive
same,Potency,[7],inactive
same,outcome,[9],inactive
same,Potency,[10],4.65 µM (active)
CCCn1c(C)c(C(=O)c2ccc3ccccc3c2)c2ccccc21,outcome,[4],inactive
same,Potency,[5],inactive
same,Potency,[6],inactive
same,Potency,[7],inactive
CCN(CCCl)Cc1ccccc1Br,outcome,[4],inactive
same,Potency,[5],inactive
same,Potency,[6],inactive
same,Potency,[7],inactive
COc1ccc2c(c1)c(CCN1CCOCC1)c(C)n2C(=O)c1cccc(Cl)c1Cl,outcome,[4],inactive
same,Potency,[5],inactive
same,Potency,[6],inactive
same,Potency,[7],inactive
O=C(O)c1cc[c]([Hg][Cl])cc1,Potency,[11],inactive
same,outcome,[4],inactive
same,Potency,[5],inactive
same,Potency,[7],inactive
C[N+]1(C)CCCCC1COC(=O)C(O)(c1ccccc1)c1ccccc1 (configuration not stated),Potency,[8],inactive
CCCSP(=O)(OCC)SCCC,Potency,[11],inactive
same,outcome,[4],inactive
same,Potency,[12],inactive
same,outcome,[9],inactive
C[C@]12C[C@H]3S[C@H]3C[C@@H]1CC[C@@H]1[C@@H]2CC[C@]2(C)[C@@H](O)CC[C@@H]12,Potency,[8],inactive
COc1ccc2c(c1)/C(=C/c1cnc[nH]1)C(=O)N2,outcome,[4],inactive
same,Potency,[13],7.31 µM (active)
same,Potency,[12],5.17 µM (active)
same,Potency,[5],inactive
same,Potency,[6],inactive
same,Potency,[7],inactive
CCCCCCC(C)(C)c1ccc([C@@H]2C[C@H](O)CC[C@H]2CCCO)c(O)c1,outcome,[4],inactive
same,Potency,[6],inactive
same,Potency,[7],inactive
[N-]=[N+]=CC(=O)OCC(N)C(=O)O (configuration not stated),Potency,[8],inactive
N[C@@H](Cn1ccc(=O)[nH]c1=O)C(=O)O,outcome,[4],inactive
same,Potency,[5],inactive
same,Potency,[6],inactive
same,Potency,[7],inactive
CCCCCc1cc(O)c2c(c1)OC(C)(C)[C@@H]1CCC(C)=C[C@@H]21,Potency,[8],inactive
Oc1ccc2c3c1O[C@H]1[C@@H](O)CC[C@@]4(O)[C@@H](C2)N(CC2CCC2)CC[C@]314,Potency,[8],inactive
CC(Cc1ccc(OCC(=O)O)cc1)NCC(O)c1cccc(Cl)c1 (configuration not stated),outcome,[4],inactive
same,Potency,[5],inactive
same,Potency,[6],inactive
same,Potency,[7],inactive
same,outcome,[9],inactive
same,Potency,[10],inactive
same,outcome,[14],inactive
N[C@@H](CCl)C(=O)O,outcome,[4],inactive
same,Potency,[5],inactive
same,Potency,[6],inactive
same,Potency,[7],inactive
C=CC[C@]1(O)CC[C@H]2[C@@H]3CCC4=CCCC[C@@H]4[C@H]3CC[C@@]21C,Potency,[8],inactive
N#C/C(=C/c1ccc(O)c(O)c1)C(N)=S,outcome,[4],inactive
same,Potency,[6],inactive
same,Potency,[7],inactive
same,outcome,[9],inactive
CC(C)(O)C1C2OC(=O)C1C1(O)CC3OC34C(=O)OC2C14C (configuration not stated),Potency,[8],inactive
CC(C)(O)[C@@H]1C2OC(=O)[C@@H]1[C@]1(O)C[C@H]3O[C@]34C(=O)O[C@H]2[C@]14C (tested in a mixture with another compound),outcome,[4],inactive
same,Potency,[5],inactive
same,Potency,[6],inactive
same,Potency,[7],inactive
same,outcome,[9],inactive
same,Potency,[10],inactive
same,outcome,[14],inactive
COc1cc(CC(C)N)c(OC)cc1I (configuration not stated),outcome,[4],inactive
same,Potency,[5],inactive
same,Potency,[7],inactive
C=CCN1CC[C@]23c4c5ccc(O)c4O[C@H]2/C(=N/NC(=O)c2ccccc2)CC[C@@]3(O)[C@H]1C5,outcome,[4],inactive
same,Potency,[5],inactive
same,Potency,[6],inactive
same,Potency,[7],inactive
CN1[C@@H]2CC[C@H]1CC(OC1c3ccccc3CCc3ccccc31)C2 (some centres not stated),Potency,[8],inactive
CCC(=O)O[C@@](Cc1ccccc1)(c1ccccc1)[C@@H](C)CN(C)C,Potency,[8],inactive
same,Potency,[15],inactive
CCN(CC)CCO[C@H]1CC[C@@]2(C)C(=CC[C@@H]3[C@@H]2CC[C@]2(C)C(=O)CC[C@@H]32)C1,Potency,[8],inactive
NC(N)=Nc1ccc2[nH]c3c(c2c1)C[C@@]1(O)[C@H]2Cc4ccc(O)c5c4[C@@]1(CCN2CC1CC1)[C@H]3O5,outcome,[4],inactive
same,Potency,[5],6.56 µM (active)
same,Potency,[6],19 µM (active)
same,outcome,[9],inactive
same,Potency,[10],inactive
CN(C)[C@H](Cc1ccccc1)c1ccccc1,Potency,[8],inactive
same,Potency,[15],inactive
CCN(CC)C(=O)N[C@H]1C[C@@H]2c3cccc4[nH]cc(c34)C[C@H]2N(C)C1,Potency,[8],inactive
same,Potency,[15],inactive
